Compounds with a hit are over-represented: about 2.4% of the library has one in this group of screens.
TsaE inh = displaces an ADP probe from E. coli YjeE (TsaE) | P0AF67 | purified YjeE enzyme, qHTS inhibition assay | Potency, µM | 71,000 tested, 0.05% active
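Purified YjeE (10 uM) with BODIPY Texas Red-labeled ADP probe (2 uM); compounds pin-transferred, 15 min at room temperature. Binding inhibition read as decreased fluorescence polarization; ADP titration as control.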
Hsp90 Hop PPI = changes Hsp90-Hop TPR2A binding signal, up or down; AlphaScreen TPR2A-His6 binding biotin-Hsp90 C-terminal peptide; Potency, µM (top dose mostly 57 µM), inactives show at the top dose activity change, negative = inhibition; 71,000 tested, 0.44% active; AID 595; active = well fitted curve in either direction with a large enough effect; inconclusive = small, poorly fitted or top-dose-only effect, or another doubt; note: potency is the fitted concentration of half-maximal effect; % is set by controls: 0 for no effect and ±100 for the full control effect
Tau filament bind = binders of human tau filaments; recombinant tau filaments, thioflavin S fluorescence, 15 h; filaments grown with octadecylsulfate alongside compound; Potency, µM (top dose mostly 57.1 µM), inactives show top-dose activity change, negative = inhibition; P10636; 71,000 tested, 2% active;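 note: potency is the fitted concentration of half-maximal effect; % is set by controls: 0 for no effect and ±100 for the full control effect; actives lower thioflavin S fluorescence by blocking filaments or displacing dye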
Target sequence (P10636 whole entry, looked up): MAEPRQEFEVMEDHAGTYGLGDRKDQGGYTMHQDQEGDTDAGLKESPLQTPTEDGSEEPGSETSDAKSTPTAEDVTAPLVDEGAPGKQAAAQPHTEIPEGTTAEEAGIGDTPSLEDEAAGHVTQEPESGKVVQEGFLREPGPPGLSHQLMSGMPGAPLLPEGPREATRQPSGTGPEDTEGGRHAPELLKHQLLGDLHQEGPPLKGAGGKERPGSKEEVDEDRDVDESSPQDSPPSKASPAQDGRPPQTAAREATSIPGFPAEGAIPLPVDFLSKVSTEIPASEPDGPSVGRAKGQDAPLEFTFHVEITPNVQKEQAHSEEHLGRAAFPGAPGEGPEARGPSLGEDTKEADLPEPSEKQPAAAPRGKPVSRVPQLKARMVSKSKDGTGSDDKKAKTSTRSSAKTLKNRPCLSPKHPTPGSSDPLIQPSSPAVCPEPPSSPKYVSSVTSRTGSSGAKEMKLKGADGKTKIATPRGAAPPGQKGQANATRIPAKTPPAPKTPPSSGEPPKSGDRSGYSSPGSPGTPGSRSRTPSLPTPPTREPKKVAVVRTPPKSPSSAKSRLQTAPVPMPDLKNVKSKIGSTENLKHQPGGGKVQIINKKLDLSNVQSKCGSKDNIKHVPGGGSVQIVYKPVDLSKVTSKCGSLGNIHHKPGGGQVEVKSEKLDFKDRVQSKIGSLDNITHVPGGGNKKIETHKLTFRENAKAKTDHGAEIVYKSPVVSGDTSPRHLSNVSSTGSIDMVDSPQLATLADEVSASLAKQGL
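Quantitative HTS: thioflavine S signal from ODS-induced tau filaments, excited at 450 nm, emission 510 nm. Conditions: 1 uM tau, 30 uM ODS, 15 h at 37 C, pH 7.4.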
Pol III holo inh = blocks replication by bacterial DNA polymerase III holoenzyme | reconstituted DNA polymerase III holoenzyme replication, biochemical | Potency, µM (doses to about 57.1 µM), for inactives: at the highest dose activity change, negative = inhibition | 71,000 tested, 0.25% active; note: potency is the fitted concentration of half-maximal effect; % is set by controls: 0 for no effect and ±100 for the full control effect
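Reconstituted *E. coli* holoenzyme (0.35 nM Pol III, 1 nM beta, 154 nM SSB, 2 nM primase) was preincubated with compound for 15 min at RT. Synthesis on 1.4 nM ssM13Gori ran 35 min, then was stopped with PicoGreen/EDTA and read as dsDNA fluorescence.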
BRCT inh green = inhibitors of human BRCA1 BRCT-phosphoprotein interaction (green fluorophore); BRCA1 BRCT-phosphopeptide binding, green fluorescence polarization; 75,000 tested, 0.05% active; Potency, µM (titrated, usually from 76.9 µM), without a hit: at the top dose activity change, negative = inhibition, hits mostly inhibitors;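 note: potency is the fitted concentration of half-maximal effect; plate controls were peptide without protein for full effect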
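Fluorescence polarization: His-tagged BRCT (~35 kDa BRCA1 C-terminus, 250 nM) bound to 100 nM fluorescein-labeled phosphorylated 10-aa BACH1 peptide, pH 7.3 phosphate buffer with DTT and Tween 20. Compounds incubated 12 min at room temperature; inhibition read as lowered polarization.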
BRCT inh red = inhibitors of human BRCA1 BRCT-phosphoprotein interaction (red fluorophore). P38398. BRCT-phosphopeptide binding, red fluorescence polarization. Potency, µM (doses to about 76.9 µM), for inactives: at the top dose activity change, negative = inhibition, hits mostly inhibitors. 75,000 tested, 0.03% active; note: % is set by controls: 0 for no effect and ±100 for the full control effect
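Fluorescence polarization: 100 nM His-tagged BRCA1 BRCT with 100 nM TAMRA-labelled phospho-BACH1 decapeptide, phosphate buffer pH 7.3 with 150 mM NaCl, DTT, 0.01% Tween 20; 12 min RT. Binding inhibition seen as FP decrease.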
* hit, by the source's call; i = inactive; ? = inconclusive; / = not tested or not shown; [ ] = another dose, or the depositor's remark. Unless noted, calls come from the whole dose curve; as a rule, active = well fitted curve in the direction sought with a large enough effect; inconclusive = small, poorly fitted or top-dose-only effect, or another doubt; inactive = no such curve, though single readings can be large; an effect the other way counts as inactive or inconclusive.

SMILES	TsaE inh	Hsp90 Hop PPI	Tau filament bind	Pol III holo inh	BRCT inh green	BRCT inh red
CC(C)c1nnc(NC(=O)c2cccs2)s1	i	?	-13%	-7%	0%	-1%
CN(C)c1ccc(C2(c3ccc(N(C)C)cc3)OC(=O)c3cc(N(C)C)ccc32)cc1	i	2.5µM*	15%	-2%	-1%	-2%
CCCC(=O)Nc1ncnc2c1ncn2[C@@H]1O[C@@H]2COP(=O)(O)O[C@H]2[C@H]1OC(=O)CCC	i	-4%	40µM*	-3%	-2%	-3%
CS(=O)(=O)N1CCC[C@@]2(CCN(Cc3nccs3)C2)C1	i	-3%	7%	-3%	-3%	-1%
CN(C)c1ncnc2ccc(-c3ccccc3C#N)cc12	i	?	-14%	-14%	-2%	0%
CN(C)CC(=O)c1ccc(-c2ccccc2)cc1	i	-5%	25µM*	-1%	2%	0%
Oc1c(CN2CCc3ccccc3C2)cc(Cl)c2cccnc12	i	-20%[2.3 µM]	92%	-6%	-1%	0%
O=C(CCc1ccccc1)Nc1ccc(N2CCOCC2)cc1	i	-4%	16µM*	-7%	-1%	1%
CC[C@@H](c1ccccc1)n1c(=O)n2n(c1=O)[C@H]1[C@H](O)[C@H]3O[C@@H]3/C(=N/OC[C@@H](O)COCc3ccco3)[C@@H]1CC2	/	/	/	/	-1%[15.4 µM]	0%[15.4 µM]
COCCn1c(=O)c(-c2ccccc2)nc2cnc(N3CCNCC3)nc21	i	-3%	13%	-1%	-1%	-1%
COCCNc1ncnc2ccc(-c3ccoc3)cc12	i	-6%	0%	-9%	0%	-1%
O=C(Nc1nc(-c2ccccn2)cs1)C1COc2ccccc2O1 (stereo unspecified)	i	16µM*	19%	-1%	-1%	-1%
O=c1c2c3nc4ccccc4nc3n(-c3cccc(F)c3)c2ncn1Cc1ccc2c(c1)OCO2	i	-3%	3.2µM*	1%	1%	2%
O=c1cc(Nc2ccc3c(c2)OCCO3)[nH]c(=O)n1-c1ccc(Br)cc1	i	-7%	12%	0%	-1%	-1%
c1ccc(-c2ccc(-c3ccc(C4=NCCN4)cc3)o2)cc1	i	-1%[11 µM]	-12%[11.4 µM]	-9%[11.4 µM]	0%[15.4 µM]	0%[15.4 µM]
N#Cc1cc2ccccc2nc1SCC(=O)Nc1ccc(S(=O)(=O)N2CCCC2)cc1	i	-1%	16µM*	-8%	8%	-3%
CC(=O)OC(C)(C)N=Nc1ccc(Br)cc1	i	?	-7%[11.4 µM]	-4%[11.4 µM]	/	/
COc1ccc(-c2ncc3ccccn23)cc1	i	-26%	20µM*	0%	2%	-1%
CO/N=C(\C)CCN1CCc2nc(-c3ccccc3)c(-c3ccccc3)cc2C1	/	/	/	/	1%[15.4 µM]	-3%[15.4 µM]
CCOc1cccc(=O)c2c(C)n(Cc3ccco3)c(C)c12	i	-9%	4µM*	-3%	35%	0%
CCOc1ccc(N2C(=O)CC(/C=C3/N(C)c4ccccc4C3(C)C)C2=O)cc1 (stereo unspecified)	i	-20%	25µM*	-3%	10%	2%
CCC(=O)Nc1ccc2nc(C)n(CC(=O)Nc3ccccc3)c(=O)c2c1	i	-3%	13µM*	-7%	0%	0%
CCCCSc1nnc(-c2cc(Br)ccc2N)c(=O)[nH]1	i	1%	20µM*	1%	0%	-1%
O=C1CCCC2=C1C(c1ccco1)Nc1ccc3ccccc3c12 (stereo unspecified)	i	-7%	13µM*	25µM*	-4%	-5%
CCC(=O)OCC(=O)c1c(N)n(Cc2ccccc2)c(=O)n(C)c1=O	i	-1%	13%	-3%	1%	1%
N#Cc1c(N)nc2c(c1-c1ccco1)CCCCC2	i	-2%	29%	-1%	0%	1%
CCCn1c(-c2ccc(F)cc2)nc2c(NC3CCN(Cc4ccccc4)CC3)nc(C)nc21	i	-6%	151%	-8%	0%	0%
